# Results from PubChem BioAssay (NCI).
# Compounds without any hit were thinned out: in the full panel of roughly 83,000, 20% have a hit.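 Interpretation: 100, growth as untreated; towards 0, rising growth inhibition; 0, no net growth; 0 to -100, cell death. Compounds scoring below 10 were considered active.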 Activity calls are given as the source filed them.
# System: MALME-3M melanoma
# Assay: NCI-60 one-dose screen, 48 h (100 = growth as untreated, 0 = no growth, -100 = all killed)
# Conditions: 10 µM unless noted
row,SMILES,growth
1,COc1cc2c3c(c1)nc(C)n3CCC2,110% (inactive)
2,Cc1sc2c(c1C)c(=O)nc1c(-c3nc4ccccc4s3)n[nH]n12,97.1% (inactive)
3,COc1cc2c(cc1OCCCCCN1CCN(c3ncnc4ccccc34)CC1)N=CC1CCCN1C2=O (centres undefined),-59% (active)
4,COc1cc2c(cc1OCCCCN1CCN(CC(=O)Nc3ccc(Cl)cc3C(=O)c3ccccc3Cl)CC1)N=CC1CCCN1C2=O (centres undefined),-76.8% (active)
5,CCOC(=O)C1=C(C)NC(=O)NC1c1cc(=O)oc2ccc(C)cc12 (centres undefined),99% (inactive)
6,COc1ccc2nc3cc(Cl)ccc3c(Nc3ccc(N(C)C)cc3)c2c1,106% (inactive)
7,C[C@@H](C[C@H](CCO)c1cc(C(F)(F)F)cc(C(F)(F)F)c1)c1ccc2ccccc2c1,87.9% (inactive)
8,COc1ccc2c(CCCc3ccc(Cl)cc3Cl)c3[n+](cc2c1OC)CCc1cc2c(cc1-3)OCO2,-28.7% (active)
9,COc1cc2c(cc1OCCCCCCN1CCN(c3ncnc4ccccc34)CC1)N=CC1CCCN1C2=O (centres undefined),-65.9% (active)
10,c1cc[n+](Cc2c3ccccc3cc3c2ccc2ccccc23)cc1,-23.5% (active)
11,CC(C)[C@@H]1CC[C@]2(CO2)[C@@H]2C(=O)OCC(C(=O)O)=C[C@H]21,-3.58% (active)
12,N#Cc1c(NC(=O)c2cccs2)[n+]([O-])c2ccc(F)cc2[n+]1[O-],92.4% (inactive)
13,CC(CCCC(=O)O)c1ccoc1 (centres undefined),96.8% (inactive)
14,CCCCCCCC(=O)SCC/C=C/[C@@H]1CC(=O)NCc2nc(co2)C2=N[C@@](C)(CS2)C(=O)N[C@@H](C(C)C)C(=O)O1,5.59% (active)
